The structures appear in SMILES notation. ± gives the standard deviation.

The test deals with Streptococcus suis HE06. Kind of test: percent growth relative to DMSO control; higher = less growth inhibition. The note with it: 10 µM; incubation time 18 h. As for the experimental part:
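CLSI broth microdilution: 5x10^4 CFU of Streptococcus suis (strain P1/7 or HE06) incubated with 10 µM Pathogen Box compound in cation-adjusted Mueller Hinton broth, 37 °C, 5% CO2, 18 h. Growth read as OD600 and expressed as percent of the DMSO-treated control (100%); mean ± SD of three independent experiments.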
On to `CC1(C)OB(O)c2ccc(C3=NOC(c4cc(Cl)c(F)c(Cl)c4)(C(F)(F)F)C3)cc21` (centres undefined), for which the percent growth is 15.4 ± 15%.
Turning to `Cc1nn(C)c(C)c1NS(=O)(=O)c1c(Cl)cc(-c2ccnc(N3CCNCC3)c2)cc1Cl`, the percent growth amounted to 94.8 ± 29%.
As for `CO[C@@H]1CN(c2ccc(C#CC3(O)CN4CCC3CC4)c(Cc3ccccc3)n2)C[C@H]1O` (some centres undefined), the percent growth turned out to be 108 ± 2.9%.
As to `CCc1nn(C)c(C(=O)NCc2ccc(Oc3ccc(C)cc3)cc2)c1Cl`, the percent growth came to 82.6 ± 11%.
`Cc1cc(C2=NOC(c3cc(Cl)c(F)c(Cl)c3)(C(F)(F)F)C2)ccc1C(=O)NCc1ccc2c(c1)C(C)(C)OB2O` (centres undefined): the percent growth came out at 60.3 ± 9.8%.
In turn, `O=C1O[C@@H](COc2ccon2)CN1c1cc(F)c(C2=CCN(Cc3ccccc3)CC2)c(F)c1` returned a percent growth of 2.62 ± 3.7%.
For the compound `Cc1nn(Cc2ccccc2)c(Cl)c1C(=O)NC1CCCCCC1`, the percent growth turned out to be 107 ± 13%.
`CO/C=C(/C(=O)OC)c1ccccc1Oc1cc(Oc2ccccc2C#N)ncn1` showed a percent growth of 76.8 ± 3.1%.
Turning to `CO/N=C(\C(=O)OC)c1ccccc1CO/N=C(\C)c1cccc(C(F)(F)F)c1`, the percent growth worked out at 102 ± 17%.
Take `CC(C)(C)C(O)C(Oc1ccc(-c2ccccc2)cc1)n1cncn1` (centres undefined): the percent growth is 86.7 ± 8.5%.
For the compound `Cc1cccc(C(=O)Nc2ccnc(N(C)C3CCN(CC(C)C)CC3)c2)c1`, the percent growth was found to be 95.9 ± 30%.
The compound `O=C1O[C@@H](CO)CN1c1cc(F)c(C2=CCN(Cc3ccccc3)CC2)c(F)c1` showed a percent growth of 3.88 ± 0.8%.
As to `Nc1c2c(nc3sc4c(c13)CCCC4)CCCC2`, the percent growth amounted to 76.3 ± 20%.
As to `CC1COC(Cn2cncn2)(c2ccc(Oc3ccc(Cl)cc3)cc2Cl)O1` (centres undefined), the percent growth stood at 77 ± 5.4%.

Source of the values: the supplement of paper PMC7866885, “A novel bicyclic 2,4-diaminopyrimidine inhibitor of Streptococcus suis dihydrofolate reductase” (PeerJ, 2021).
